Assay outcomes: PubChem BioAssay, National Center for Advancing Translational Sciences (NCATS)
The sample as a whole holds a higher share of hits than the screen did.
JMJD2E inh: JMJD2E (human) inhibition; B2RXH2; AID 2147; 230,000 compounds, 1.6% hits; JMJD2E catalytic domain, FDH-coupled NADH fluorescence (FDH is formaldehyde dehydrogenase); Potency, µM (doses to about 57.1 µM), inactives show top-dose activity change, negative = inhibition, usual class: inhibitors; active = well fitted inhibition curve with a large enough effect, not every such curve was filed as active; inconclusive = small, poorly fitted or top-dose-only effect, or another doubt; inactive = no such curve, though single readings can be large or run the other way;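 note: 0% = wells with enzyme and -100% = buffer wells without enzyme; nearly all actives have a fitted effect of over 50% in size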
RECQ1 helicase: RECQ1 (human) helicase inhibition; 240,000 compounds, 0.54% hits; RECQ1 DNA unwinding, red fluorescence kinetic read; Potency, µM (top dose mostly 57.3 µM), without a hit: at the top dose activity, negative = inhibition, hits mostly inhibitors; P46063; AID 2549;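 note: plate controls were vehicle for no effect and no enzyme for full effect; nearly all actives have a fitted effect of over 30% in size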
Target sequence (P46063 whole entry, looked up): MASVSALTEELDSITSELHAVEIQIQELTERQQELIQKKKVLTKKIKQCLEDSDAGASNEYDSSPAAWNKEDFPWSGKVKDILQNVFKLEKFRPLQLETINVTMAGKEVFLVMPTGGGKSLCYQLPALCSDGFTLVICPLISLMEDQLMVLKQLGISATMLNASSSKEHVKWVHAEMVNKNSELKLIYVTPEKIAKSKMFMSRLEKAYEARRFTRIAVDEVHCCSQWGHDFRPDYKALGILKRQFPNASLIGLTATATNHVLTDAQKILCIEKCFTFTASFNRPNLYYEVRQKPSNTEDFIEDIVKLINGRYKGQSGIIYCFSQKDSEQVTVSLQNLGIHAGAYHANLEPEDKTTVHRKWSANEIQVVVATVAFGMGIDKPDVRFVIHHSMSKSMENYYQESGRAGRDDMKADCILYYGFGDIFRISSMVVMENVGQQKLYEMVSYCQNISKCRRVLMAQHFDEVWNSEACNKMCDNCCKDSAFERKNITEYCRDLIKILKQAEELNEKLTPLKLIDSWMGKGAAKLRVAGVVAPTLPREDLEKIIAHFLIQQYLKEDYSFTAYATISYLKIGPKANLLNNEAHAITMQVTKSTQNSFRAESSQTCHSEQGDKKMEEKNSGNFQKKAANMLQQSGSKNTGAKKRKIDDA
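RECQ1T1 50 nM; forked duplex (20 bp + 30-nt ss tails) 200 nM, ATP 2 mM final; pH 8.0, 2 mM MgCl2, 2.5 ug/ml poly(dI-dC); 15 min compound preincubation; discontinuous kinetic read over 2 h at RT.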
BLM helicase inh: inhibitors of human Bloom syndrome helicase BLM; recombinant BLM DNA unwinding, fluorescence dequenching; P54132; AID 2528; Potency, µM (titrated, usually from 56.1 µM), for inactives: top-dose activity change, negative = inhibition, most hits filed as inhibitors; 350,000 compounds, 0.2% hits;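 note: plate controls were vehicle for no effect and no enzyme for full effect; nearly all actives have a fitted effect of over 35% in size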
L3MBTL1 block: L3MBTL1 (human) inhibition | Potency, µM (titrated, usually from 57.1 µM), for inactives: at the top dose activity, negative = inhibition, hits mostly inhibitors | AlphaScreen L3MBTL1–H3K9me1 peptide binding | AID 485360 | Q9Y468 | 230,000 compounds, 0.66% hits; note: nearly all actives have a fitted effect of over 60% in size
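AlphaScreen assay: L3MBTL1 (50 nM final) was preincubated 30 min at room temperature with biotinylated H3(1-15)K9me1 peptide (75 nM final), then 30 min with library compounds; streptavidin donor and nickel chelate acceptor beads (10 ug/mL final) added, 30 min dark.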
APE1 inh: APE1 (human) endonuclease inhibition. AID 2517. Potency, µM (titrated, usually from 65.8 µM), inactives show top-dose activity change, negative = inhibition, most hits filed as inhibitors. 350,000 compounds, 0.35% hits. recombinant APE1, TAMRA/BHQ-2 abasic DNA cleavage fluorescence;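 note: plate controls were vehicle for no effect and reference inhibitor for full effect; nearly all actives have a fitted effect of over 55% in size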
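APE1 at 0.75 nM preincubated 15 min at room temperature with compound. Reaction then started with 50 nM double-stranded THF-abasic substrate labelled with TAMRA/BHQ-2, and 525/598 nm fluorescence read kinetically. Activity taken as third-minus-first read difference, normalized to DMSO and NSC13755 controls.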
GCN5L2 inh: blocks human GCN5L2 histone acetyltransferase. AID 504327. Potency, µM (doses to about 58.9 µM), inactives show at the top dose activity change, negative = inhibition, actives largely listed as inhibitors. GCN5L2 HAT assay, ThioGlo1 CoA-SH fluorescence. 390,000 compounds, 0.21% hits
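Fluorescence readout, Ex340nm/Em540nm: ThioGlo1 (50uM final) reacts with free CoA thiol released as 20nM GCN5L2 acetylates H3(1-25) peptide (75uM) using acetyl-CoA (70uM). Compound and enzyme sat 15 min beforehand; 20 min room-temperature reaction.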
An asterisk follows results filed as active; ! = not confirmed by another sample; [ ] = dose if it differs, or a comment. Unless noted, calls come from the whole dose curve; as a rule, active = well fitted curve in the direction sought with a large enough effect; inconclusive = small, poorly fitted or top-dose-only effect, or another doubt; inactive = no such curve, though single readings can be large; an effect the other way counts as inactive or inconclusive. Unless noted, % is set by controls: 0 for no effect and ±100 for the full control effect; potency is the fitted concentration of half-maximal effect.

`CCOc1ccc(NC(=O)CSc2nc(-c3ccccc3)c3cc(OCC)ccc3n2)cc1` gave BLM helicase inh 0.8% and GCN5L2 inh -7.7%.
Cc1cc(=O)oc2c3c(cc(OCC(=O)N4CCC(C(=O)O)CC4)c12)OC(C)(C)CC3 was read as BLM helicase inh -1.6%, APE1 inh 34.9% and GCN5L2 inh 17.8µM*.
Screening Cc1ccc(CN2c3ccccc3-c3nc(SCC(=O)Nc4c(C)cc(C)cc4C)ncc3S2(=O)=O)cc1 returned BLM helicase inh 2.0% and GCN5L2 inh 8.3%.
CCOC(=O)C1Nc2ccc(Br)cc2C2C=CCC12 (centres undefined) was read as BLM helicase inh -8.0%, L3MBTL1 block -27.8%, APE1 inh 13.7% and GCN5L2 inh -12.2%.
Cc1cccc(C2=NN(c3ccccc3)[C@@H](C(=O)N3CCOC3=O)[C@@H]2c2ccc(F)cc2)c1 was read as RECQ1 helicase inactive, BLM helicase inh -12.6%[75.6 µM], L3MBTL1 block 44.6%, APE1 inh 18.0% and GCN5L2 inh 31.6µM*.
`CCOC(=O)c1c(OCC)[nH]c2c1cc(O)c1ccccc12` gave JMJD2E inh 22.4µM*, RECQ1 helicase -7.2%, BLM helicase inh -8.8%, L3MBTL1 block -6.0%, APE1 inh -2.5% and GCN5L2 inh -12.9%.
`CN(Cc1ccn[nH]1)C(=O)C1CCC(=O)N(Cc2cccc(C(F)(F)F)c2)C1` (centres undefined) gave BLM helicase inh -0.9%, APE1 inh 52.6% and GCN5L2 inh 0.2%.
CCCCC1=CC2=C(c3ccco3)C(=O)C(C)(OC(=O)c3ccc(OC)cc3)C(=O)C2=CN1CCc1ccccn1 (centres undefined) was read as JMJD2E inh 8.91µM*!, RECQ1 helicase 1.5%[11.5 µM], BLM helicase inh -5.1%[12.4 µM], APE1 inh -0.1%[12.4 µM] and GCN5L2 inh -25.2%.
`CN=c1scc(C)n1/N=C/c1cc(Br)c(O)c(OC)c1` gave JMJD2E inh -8.9%, RECQ1 helicase inactive, BLM helicase inh -6.6%, L3MBTL1 block -5.5%, APE1 inh 0.1% and GCN5L2 inh -23.9%.
`CC1=CC(C)(C)Nc2ccc(Cc3ccc4c(c3)C(C)=CC(C)(C)N4)cc21` gave JMJD2E inh inconclusive, RECQ1 helicase -6.3%, BLM helicase inh -17.6%, L3MBTL1 block inconclusive, APE1 inh 1.2% and GCN5L2 inh -11.0%.
Cc1nn(-c2ccccc2)c2c1C(c1ccc(O)c(O)c1)N1C(=N2)C(Nc2ccccc2)=Nc2ccccc21 (centres undefined) was read as JMJD2E inh 17.8µM*, RECQ1 helicase -17.2%, BLM helicase inh -13.8%, L3MBTL1 block 0.8%, APE1 inh -1.1% and GCN5L2 inh -15.0%.
`COC(=O)c1ccc(=O)n(Cc2ccco2)c1` gave JMJD2E inh 31.6µM*, RECQ1 helicase -11.1%, BLM helicase inh -5.4%, L3MBTL1 block 22.8%[11.4 µM], APE1 inh 13.8% and GCN5L2 inh 0.2%.
For Cc1ccc(NC2=C/C(=N\S(=O)(=O)c3cccs3)c3ccccc3C2=O)c(C)c1 the results were JMJD2E inh -2.3%, RECQ1 helicase -3.3%, BLM helicase inh -10.6%, L3MBTL1 block 3.16µM*, APE1 inh inconclusive and GCN5L2 inh -12.8%.
For COc1ccc(/C=N/NC(=O)CNC(=O)COc2ccccc2)cc1 the results were JMJD2E inh 0.0%, RECQ1 helicase -3.9%, BLM helicase inh 2.0%, L3MBTL1 block -2.9%, APE1 inh 18.3% and GCN5L2 inh 20.9%.
`C=CCN1CCN(c2nc3ccccc3nc2C#N)CC1` gave JMJD2E inh -4.9%, RECQ1 helicase 18.6%, BLM helicase inh -1.4%, APE1 inh 3.5% and GCN5L2 inh inconclusive.
`CCN(CC)CCCN1C=C2C(=O)C(C)(OC(=O)CCC(=O)OC)C(=O)C=C2C=C1C1CC1` (centres undefined) gave JMJD2E inh inconclusive, RECQ1 helicase -7.4%[11.5 µM], BLM helicase inh -10.2%[12.4 µM] and APE1 inh -1.2%[12.4 µM].
`O=C(CSc1nnc(-c2cccc(S(=O)(=O)N3CCCC3)c2)n1-c1ccccc1)Nc1ccccc1` gave APE1 inh 16.7%.
CCOC(=O)C1CCCN(C(=O)Cn2sc3nc(C)cc(C)c3c2=O)C1 (centres undefined) was read as JMJD2E inh inconclusive, RECQ1 helicase -1.7%, BLM helicase inh -9.2%, APE1 inh -0.4% and GCN5L2 inh inconclusive.
`O=C(CSc1nc2nc(-c3cccs3)cc(C(F)(F)F)c2c(=O)[nH]1)Nc1ccc(F)c(F)c1` gave JMJD2E inh inconclusive, RECQ1 helicase -23.4%, BLM helicase inh inconclusive, L3MBTL1 block 28.2µM*, APE1 inh inconclusive and GCN5L2 inh 0.5%.
